GLP-1R agonist – GLP-1 receptor (human) agonism. 380,000 tested, 0.007% active. HEK293 GLP-1R CRE-luciferase, luminescence, 4-6 h; cells express a hypersensitive GLP-1R form. Potency, µM (titrated, usually from 45.6 µM), without a hit: at the top dose activation, most hits filed as activators; further: % of control where 0% means no effect
Target sequence (P43220 whole entry, looked up): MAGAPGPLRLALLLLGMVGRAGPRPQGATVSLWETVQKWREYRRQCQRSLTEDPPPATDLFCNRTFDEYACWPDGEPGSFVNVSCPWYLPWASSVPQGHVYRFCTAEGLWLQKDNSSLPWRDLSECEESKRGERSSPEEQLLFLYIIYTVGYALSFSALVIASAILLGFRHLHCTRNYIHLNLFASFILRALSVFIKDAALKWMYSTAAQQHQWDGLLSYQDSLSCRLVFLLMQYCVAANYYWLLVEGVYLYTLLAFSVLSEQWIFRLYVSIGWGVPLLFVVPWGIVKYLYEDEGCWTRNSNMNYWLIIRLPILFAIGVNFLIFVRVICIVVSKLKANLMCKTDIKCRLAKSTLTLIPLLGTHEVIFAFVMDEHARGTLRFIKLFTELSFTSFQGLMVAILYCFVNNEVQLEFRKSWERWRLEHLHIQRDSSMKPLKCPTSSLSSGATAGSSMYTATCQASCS
HEK293 tox – cytotoxicity in counter-screen for GLP-1R inverse agonists. HEK293 cAMP-luciferase reporter cells, luminescence, 24 h. Potency, µM (titrated, usually from 38.3 µM), for the others: top-dose activity change, negative = inhibition, usual class: inhibitors. 410,000 tested, 0.13% active;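 further: loss of luciferase light is scored as toxicity; on the % scale 0 is the no-effect control and ±100 the full control effect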
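Cells in DMEM/10% Nu serum/1% pen-strep, 1536-well format. Pre-incubated 12 h, dosed with 23 nL compound, incubated a further 24 h. Luciferase detection, 12 min at room temp, luminescence.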
GLP-1R inv ag – acts as inverse agonist at human GLP-1 receptor | 410,000 tested, 1.6% active | HEK293 GLP-1R CRE-luciferase, luminescence, 24 h; GLP-1R form is constitutively active | P43220 | Potency, µM (doses to about 38.3 µM), for the others: at the top dose activity change, negative = inhibition, most hits filed as inhibitors | AID 624417; further: on the % scale 0 is the no-effect control and ±100 the full control effect; nearly all actives have a fitted effect of over 55% in size
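qHTS in 1536-well format: reporter HEK293 cells expressing constitutive GLP-1R activity in DMEM + 10% Nu serum, 24 hr with compounds at 37 deg C, luminescence read after 12 min with detection reagent.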
BRCA1 expr act – BRCA1 expression activation. MCF7-BRCA1-FFLuc reporter, luminescence, 48 h; response scale: scaled: vehicle 0%, 10 µM genistein 100%. Potency, µM (doses to about 46.1 µM), inactives show at the highest dose activation, usual class: activators. 380,000 tested, 1.1% active; further: nearly all actives have a fitted effect of over 80% in size
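MCF7-BRCA1-FFLuc, 2000 cells/well; 2 h attach, 37 °C/5% CO2; compound 48 h; luciferase substrate 15 min; luminescence end-point. Norm. to genistein 10 microM max activation and DMSO; concentration-response curves fitted.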
Active calls of the source: *; u = inconclusive; x = no result shown; [ ] = dose if it differs, or a comment. A selection: hits, their analogues and other compounds. The true share with any hit is near 2.6%. The call rests on the fitted dose curve; in most records, active means well fitted curve in the direction sought with a large enough effect; inconclusive means small, poorly fitted or top-dose-only effect, or another doubt; inactive means no such curve, though single readings can be large; an effect the other way counts as inactive or inconclusive. Potency means the concentration at half of the fitted maximal effect.

SMILES	GLP-1R agonist	HEK293 tox	GLP-1R inv ag	BRCA1 expr act
CCCCCn1nnnc1C1(C)CCC(=O)N1Cc1ccco1 (stereo not drawn)	x	2%	17%	x
CC1(C)C2CC=C(/C=N/NC(=S)Nc3cccnc3)C1C2 (stereo not drawn)	9%	-21%	1%	-22%
CC1=C(C(=O)Nc2ccccc2C(=O)N2CCCCC2)SCCO1	-3%	8%	-19%	1%
COc1c(C)cccc1C(=O)Nc1ccc(CN2CCOCC2)cc1	-1%	13%	-5%	2.5µM*
Cc1cc(C(=O)N2CCC2(C)C(=O)NS(=O)(=O)c2ccccc2Cl)nn1C (stereo not drawn)	-1%	20%	0%	41%
COC1=C(C(=O)O)N2C(=O)[C@@H](NC(=O)C(N)C3C=CCC=C3)[C@H]2SC1 (stereo partly drawn)	-7%	x	x	x
O=C(c1cc(COc2ccc(F)cc2Cl)on1)N1CCN(C2CCCCC2)C(=O)C1	11%	-11%	10µM*	-27%
O=C(NC1CCCCC1)c1ccc2c(c1)N(Cc1cccc(Cl)c1)C(=O)c1ccccc1S2=O (stereo not drawn)	x	4%	2%	x
Cc1cccc(C)c1NC(=O)c1cc(S(=O)(=O)N2CCCc3ccccc32)ccc1F	x	19%	3.2µM*	x
CCCCN(CCCC)c1ncnc2nc[nH]c12	8%	-8%	4.5µM*	-21%
COc1ccc(-n2nc(C)c3c(C(F)(F)F)cc(-c4cccnc4)nc32)cc1	x	-6%	4%	x
COc1ccccc1OCC(=O)/C=C1/N(C)c2ccccc2C1(C)C	9%	3%	10µM*	-38%
Cc1ccc(NC(=O)c2ccc(OC(=O)COc3ccc(Cl)cc3C)cc2)cc1	-35%	-9%	26%	u
Clc1cccc(CSc2ccc(-c3ccco3)nn2)c1	0%	12%[7.66 µM]	15%[7.66 µM]	62%
COc1ccc(NC(=O)c2sccc2C)c([N+](=O)[O-])c1	8%	-23%	25%	11µM*
COc1ccc(OC)c(NC(=O)/C=C/c2ccc(S(=O)(=O)N3CCOCC3)cc2)c1	6%	-8%	-22%	-5%
C[C@]12CC[C@H]3c4ccc(O)cc4CC[C@@H]3[C@H]1CC[C@@H]2OP(=O)(O)O	0%	x	x	x
O=C(O)c1ccccc1-c1ccccc1C(=O)NNc1ccccc1	-3%	-8%	2.2µM*	-18%
Brc1ccc(N/N=C(/N=Nc2nn[nH]n2)c2ccccc2)cc1	9%	u	1.3µM*	-77%
COc1ccc(-c2csc(NC(=O)COC(=O)C3=COCCO3)n2)cc1	2%	1%	12%	5µM*
CC[n+]1c(-c2ccccc2)csc1Nc1c(C)n(C)n(-c2ccccc2)c1=O	-3%	3%	u	-4%
CCC1CN(C(=O)NCc2cccc(OC)c2)c2cc(Cl)ccc2O1 (stereo not drawn)	13%	0%	11µM*	-35%
O=Cc1ccc(/C=C2\C=Cc3ccccc32)cc1	x	x	x	-75%
C1CCCCCC(NCCN2CCNCC2)CCCCC1	-3%	11µM*	6.3µM*	-27%
CC1CCCCC1NS(=O)(=O)CCNC(=O)c1ccc2c(c1)OCO2 (stereo not drawn)	8%	-11%	-27%	-7%
SMILES	GLP-1R agonist	HEK293 tox	GLP-1R inv ag	BRCA1 expr act
Cc1c(C(=O)N2c3ccccc3CC2C)oc2ccccc12 (stereo not drawn)	-3%	-16%	10µM*	48%
COC(=O)[C@]1(Cc2ccccc2)N[C@H](CN(C)S(=O)(=O)c2ccc(-c3ccccc3)cc2)[C@@H]2C(=O)N(C)C(=O)[C@@H]21	3%	-15%	-22%	-28%
CC(=O)Nc1cnc(-c2ccccc2C(C)=O)cn1	-3%	-4%	-11%	4%
Fc1ccc(-c2csc3ncnc(N4CCN(c5ccccc5)CC4)c23)cc1	13%	2%	13µM*	-52%
CCOC(=O)CNC(=O)c1sc(NC(=O)c2ccccc2F)nc1C	0%	9%	-11%	u
Cc1ccc(C(C)C)c(OCC(O)CN2CCc3ccccc3C2)c1 (stereo not drawn)	-2%	u	u	-53%
COc1ccc(C(NC(=O)COc2ccc(C#N)cc2)c2ccc(OC)cc2)cc1	x	x	x	5%
CCS(=O)(=O)c1ncc(N(Cc2cccc(F)c2)Cc2ccco2)c(C(=O)Nc2ccccc2Cl)n1	x	4%	15%	x
NNC(=O)C(Cc1ccc(O)cc1)N1Cc2ccccc2C1=O (stereo not drawn)	1%	1%	10%	3%
ON=Cc1ccnc2ccccc12	0%	2%	-1%	14%
Cc1ccc(NC(=S)N(CCC(C)C)C(C)c2ccncc2)c(Cl)c1 (stereo not drawn)	13%	-8%	10µM*	-56%
CS(=O)(=O)N1CCN(/[N+]([O-])=N/Oc2ccc([N+](=O)[O-])cc2[N+](=O)[O-])CC1 (tested in a mixture with another compound)	x	x	x	21%
CCCCCCSc1ccc([C@H]2N[C@@](C)(C(=O)OC)[C@H]3C(=O)N(CC)C(=O)[C@@H]23)cc1	25%	0%	10µM*	-47%
CCN(CCn1cccn1)C(=O)c1cc(COc2cc(C)ccc2C)on1	1%	-5%	u	13µM*
COc1ccc(NC(=O)CC2C(=O)N(Cc3ccccc3)C(=S)N2CCN2CCOCC2)cc1 (stereo not drawn)	-2%	-6%[0.307 µM]	-11%[0.307 µM]	-28%
COCC1CCCN(C(=O)c2ccc3oc(Cc4ccc(Cl)cc4)nc3c2)C1 (stereo not drawn)	4%	-16%	10µM*	6%
CC1(C(=O)NCc2cccs2)Cc2c(-c3ccccc3)ccnc2O1 (stereo not drawn)	8%	u	4.5µM*	-37%
CCc1ccccc1NC(=O)c1nc2nc(C)cc(C(F)F)n2n1	-2%	2%	16%	14%
CCc1ccc(C(C(=O)NCc2ccc(OC)cc2)N(CCOC)C(=O)Cc2cccs2)cc1 (stereo not drawn)	1%	u	10µM*	-52%
O=C(c1ccc2c3n(nc2c1)-c1ccc(Cl)cc1CO3)N1CCOCC1	24%	-11%	16%	6.3µM*
CCN1CCN(c2cc(-c3ccccc3)nc3cc(-c4cccc(F)c4)nn23)CC1	-51%	u	2.5µM*	-85%
O=c1cc(N2CCCCC2)c(-c2ccccc2)nn1Cc1ccc(F)cc1	-3%	-5%	2µM*	-9%
CCC/C(=C1/c2ccccc2C(=O)N1c1ccccc1)c1ccc2[nH]ccc2c1	-3%	-4%	4.5µM*	-80%
Cc1ccc(CN2CCSc3ccc(C(=O)NCCCN4CCN(C)CC4)cc32)cc1	30%	u	5.6µM*	-9%
CC(=O)Nc1csc2ccccc12	-2%	4%	-12%	0%
Cc1ccc(NC(=O)C(Cc2ccccc2)NS(=O)(=O)c2ccc3c(c2)c(=O)n(C)c(=O)n3C)cc1 (stereo not drawn)	0%	2%	3%	-38%
C[C@H]1CN([C@@H](C)CO)C(=O)Cc2cc(NC(=O)CCC(F)(F)F)ccc2O[C@H]1CN(C)S(C)(=O)=O	-2%	0%	22%	4%
Cc1ccc2c(CC(=O)Nc3c(C(=O)c4ccc(C)c(F)c4)oc4ccccc34)coc2c1	x	0%	10%	x
CN(C)CCNC(=O)c1ccc2c(c1)N(Cc1ccc(F)cc1)CCS2	-3%	1%	3.2µM*	0%
Cc1ccc(C(=O)CSc2nnc(N)s2)c(C)c1	0%	0%[0.307 µM]	-13%[0.307 µM]	4.5µM*

Bioassay records deposited in PubChem by National Center for Advancing Translational Sciences (NCATS).
